Counter-ions that a name gives are not always drawn.
test system: UCD52 (cells of a triple-negative basal-like breast cancer xenograft); assay: cell viability of combination (% of vehicle); higher = less cytotoxic; conditions: 1 µM; 72 h; partner dose: 10 nM
Procedure: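 PDX cells were treated for 72 h with each drug at 1 µM plus afatinib (10 nM; 1 µM for WHIM30). Luciferase viability is expressed as percent of vehicle.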

Row | SMILES | cell viability of combination
1 | CO[C@H]1/C=C/O[C@@]2(C)Oc3c(C)c(O)c4c(O)c(c(/C=N/N5CCN(C6CCCC6)CC5)c(O)c4c3C2=O)NC(=O)/C(C)=C\C=C\[C@H](C)[C@H](O)[C@@H](C)[C@@H](O)[C@@H](C)[C@H](OC(C)=O)[C@@H]1C [Rifapentine] + CN(C)C/C=C/C(=O)Nc1cc2c(Nc3ccc(F)c(Cl)c3)ncnc2cc1O[C@H]1CCOC1 [Afatinib] | 72.2
2 | N.N.O=C([O-])C1(C(=O)[O-])CCC1.[Pt+2] [Carboplatin] + CN(C)C/C=C/C(=O)Nc1cc2c(Nc3ccc(F)c(Cl)c3)ncnc2cc1O[C@H]1CCOC1 [Afatinib] | 68.6
3 | CN(C)CCOc1ccc(C(=C(CCCl)c2ccccc2)c2ccccc2)cc1.O=C(O)CC(O)(CC(=O)O)C(=O)O [Toremifene Citrate] + CN(C)C/C=C/C(=O)Nc1cc2c(Nc3ccc(F)c(Cl)c3)ncnc2cc1O[C@H]1CCOC1 [Afatinib] | 77.4
4 | Cc1nc(Nc2ncc(C(=O)Nc3c(C)cccc3Cl)s2)cc(N2CCN(CCO)CC2)n1 + CN(C)C/C=C/C(=O)Nc1cc2c(Nc3ccc(F)c(Cl)c3)ncnc2cc1O[C@H]1CCOC1 [Afatinib] | 27.6
5 | CC(C)(C)Cn1c(N)nc2ccc(-c3[nH]c(C(C)(C)C)nc3-c3ccc(F)cc3)nc21.CS(=O)(=O)O.CS(=O)(=O)O + CN(C)C/C=C/C(=O)Nc1cc2c(Nc3ccc(F)c(Cl)c3)ncnc2cc1O[C@H]1CCOC1 [Afatinib] | 30.3
6 | C=C(c1ccc(C(=O)O)cc1)c1cc2c(cc1C)C(C)(C)CCC2(C)C [Bexarotene] + CN(C)C/C=C/C(=O)Nc1cc2c(Nc3ccc(F)c(Cl)c3)ncnc2cc1O[C@H]1CCOC1 [Afatinib] | 82.4
7 | COc1cccc2c1C(=O)c1c(O)c3c(c(O)c1C2=O)CC(O)(C(=O)CO)CC3OC1CC(N)C(O)C(C)O1.Cl (stereo not given) [Doxorubicin (Adriamycin) HCl] + CN(C)C/C=C/C(=O)Nc1cc2c(Nc3ccc(F)c(Cl)c3)ncnc2cc1O[C@H]1CCOC1 [Afatinib] | 40.9
8 | CCCSc1nc(NC2CC2c2ccc(F)c(F)c2)c2nnn(C3CC(OCCO)C(O)C3O)c2n1 (stereo not given) [Ticagrelor] + CN(C)C/C=C/C(=O)Nc1cc2c(Nc3ccc(F)c(Cl)c3)ncnc2cc1O[C@H]1CCOC1 [Afatinib] | 72.2
9 | C=CC(=O)Nc1cc(Nc2nccc(-c3cn(C)c4ccccc34)n2)c(OC)cc1N(C)CCN(C)C + CN(C)C/C=C/C(=O)Nc1cc2c(Nc3ccc(F)c(Cl)c3)ncnc2cc1O[C@H]1CCOC1 [Afatinib] | 50.2
10 | Br.Cc1ccc(Sc2ccccc2N2CCNCC2)c(C)c1 + CN(C)C/C=C/C(=O)Nc1cc2c(Nc3ccc(F)c(Cl)c3)ncnc2cc1O[C@H]1CCOC1 [Afatinib] | 55.4
11 | Cc1nc(NC(=O)N2CCCC2C(N)=O)sc1-c1ccnc(C(C)(C)C(F)(F)F)c1 (stereo not given) + CN(C)C/C=C/C(=O)Nc1cc2c(Nc3ccc(F)c(Cl)c3)ncnc2cc1O[C@H]1CCOC1 [Afatinib] | 43.4
12 | CNCCC(Oc1cccc2ccccc12)c1cccs1.Cl (stereo not given) [Duloxetine HCl] + CN(C)C/C=C/C(=O)Nc1cc2c(Nc3ccc(F)c(Cl)c3)ncnc2cc1O[C@H]1CCOC1 [Afatinib] | 59.8
13 | CCCCCOc1ccc(-c2ccc(-c3ccc(C(=O)N[C@H]4C[C@@H](O)[C@@H](O)NC(=O)[C@@H]5[C@@H](O)[C@@H](C)CN5C(=O)[C@H]([C@@H](C)O)NC(=O)[C@H]([C@H](O)[C@@H](O)c5ccc(O)cc5)NC(=O)[C@@H]5C[C@@H](O)CN5C(=O)[C@H]([C@@H](C)O)NC4=O)cc3)cc2)cc1 [Anidulafungin] + CN(C)C/C=C/C(=O)Nc1cc2c(Nc3ccc(F)c(Cl)c3)ncnc2cc1O[C@H]1CCOC1 [Afatinib] | 68.6
14 | CCc1oc2ccccc2c1C(=O)c1cc(Br)c(O)c(Br)c1 [Benzbromarone] + CN(C)C/C=C/C(=O)Nc1cc2c(Nc3ccc(F)c(Cl)c3)ncnc2cc1O[C@H]1CCOC1 [Afatinib] | 77.2
15 | COc1nc2ccc(Br)cc2cc1[C@@H](c1ccccc1)[C@@](O)(CCN(C)C)c1cccc2ccccc12 [Bedaquiline fumarate] + CN(C)C/C=C/C(=O)Nc1cc2c(Nc3ccc(F)c(Cl)c3)ncnc2cc1O[C@H]1CCOC1 [Afatinib] | 91.2
16 | [O-]n1ccccc1=S.[O-]n1ccccc1=S.[Zn+2] [Zinc Pyrithione] + CN(C)C/C=C/C(=O)Nc1cc2c(Nc3ccc(F)c(Cl)c3)ncnc2cc1O[C@H]1CCOC1 [Afatinib] | 56
17 | Clc1ccc(C(Cn2ccnc2)OCc2c(Cl)cccc2Cl)c(Cl)c1.O=[N+]([O-])O (stereo not given) [Isoconazole nitrate] + CN(C)C/C=C/C(=O)Nc1cc2c(Nc3ccc(F)c(Cl)c3)ncnc2cc1O[C@H]1CCOC1 [Afatinib] | 78.3
18 | COc1ccc2c(O[C@H]3CC4C(=O)N(C)CCCC/C=C\[C@H]5C[C@@]5(C(=O)NS(=O)(=O)C5CC5)NC(=O)[C@@H]4C3)cc(-c3nc(C(C)C)cs3)nc2c1C (stereo not given in full) [Simeprevir] + CN(C)C/C=C/C(=O)Nc1cc2c(Nc3ccc(F)c(Cl)c3)ncnc2cc1O[C@H]1CCOC1 [Afatinib] | 64.5
19 | COc1cc2c(Oc3ccc(NC(=O)C4(C(=O)Nc5ccc(F)cc5)CC4)cc3F)ccnc2cc1OCCCN1CCOCC1 + CN(C)C/C=C/C(=O)Nc1cc2c(Nc3ccc(F)c(Cl)c3)ncnc2cc1O[C@H]1CCOC1 [Afatinib] | 28.5
20 | COCCOC(=O)C1=C(C)NC(C)=C(C(=O)OCC=Cc2ccccc2)C1c1cccc([N+](=O)[O-])c1 (stereo not given) [Cilnidipine] + CN(C)C/C=C/C(=O)Nc1cc2c(Nc3ccc(F)c(Cl)c3)ncnc2cc1O[C@H]1CCOC1 [Afatinib] | 70.6

Row | SMILES | cell viability of combination
21 | Cc1c(C(=O)NN2CCCCC2)nn(-c2ccc(Cl)cc2Cl)c1-c1ccc(Cl)cc1 [Rimonabant] + CN(C)C/C=C/C(=O)Nc1cc2c(Nc3ccc(F)c(Cl)c3)ncnc2cc1O[C@H]1CCOC1 [Afatinib] | 75
22 | COc1ccc(CN2CCN(C(c3ccc(F)cc3)c3ccc(F)cc3)CC2)c(OC)c1OC.Cl.Cl [Lomerizine HCl] + CN(C)C/C=C/C(=O)Nc1cc2c(Nc3ccc(F)c(Cl)c3)ncnc2cc1O[C@H]1CCOC1 [Afatinib] | 68.9
23 | C=C1C(=CC=C2CCCC3(C)C2CCC3C(C)CCCC(C)(C)O)CC(O)CC1O (stereo not given) [Calcitriol] + CN(C)C/C=C/C(=O)Nc1cc2c(Nc3ccc(F)c(Cl)c3)ncnc2cc1O[C@H]1CCOC1 [Afatinib] | 43.3
24 | CCc1cnn2c(NCc3ccc[n+]([O-])c3)cc(N3CCCCC3CCO)nc12 (stereo not given) + CN(C)C/C=C/C(=O)Nc1cc2c(Nc3ccc(F)c(Cl)c3)ncnc2cc1O[C@H]1CCOC1 [Afatinib] | 21.4
25 | Cc1cc(Nc2ncc(Cl)c(Nc3ccccc3S(=O)(=O)C(C)C)n2)c(OC(C)C)cc1C1CCNCC1 + CN(C)C/C=C/C(=O)Nc1cc2c(Nc3ccc(F)c(Cl)c3)ncnc2cc1O[C@H]1CCOC1 [Afatinib] | 28.7
26 | Cc1cn(-c2cc(NC(=O)c3ccc(C)c(Nc4nccc(-c5cccnc5)n4)c3)cc(C(F)(F)F)c2)cn1 [Nilotinib(AMN-107)] + CN(C)C/C=C/C(=O)Nc1cc2c(Nc3ccc(F)c(Cl)c3)ncnc2cc1O[C@H]1CCOC1 [Afatinib] | 56.1
27 | Clc1ccc(CSC(Cn2ccnc2)c2ccc(Cl)cc2Cl)cc1.O=[N+]([O-])O (stereo not given) [Sulconazole Nitrate] + CN(C)C/C=C/C(=O)Nc1cc2c(Nc3ccc(F)c(Cl)c3)ncnc2cc1O[C@H]1CCOC1 [Afatinib] | 74.1
28 | CC(C)N=c1cc2n(-c3ccc(Cl)cc3)c3ccccc3nc-2cc1Nc1ccc(Cl)cc1 [Clofazimine] + CN(C)C/C=C/C(=O)Nc1cc2c(Nc3ccc(F)c(Cl)c3)ncnc2cc1O[C@H]1CCOC1 [Afatinib] | 69.6
29 | Clc1ccc(COC(Cn2ccnc2)c2ccc(Cl)cc2Cl)c(Cl)c1.O=[N+]([O-])O (stereo not given) [Miconazole Nitrate] + CN(C)C/C=C/C(=O)Nc1cc2c(Nc3ccc(F)c(Cl)c3)ncnc2cc1O[C@H]1CCOC1 [Afatinib] | 76.3
30 | Cl.OC(CNCC(O)C1CCc2cc(F)ccc2O1)C1CCc2cc(F)ccc2O1 (stereo not given) [Nebivolol] + CN(C)C/C=C/C(=O)Nc1cc2c(Nc3ccc(F)c(Cl)c3)ncnc2cc1O[C@H]1CCOC1 [Afatinib] | 64.9
31 | COC(=O)c1ccc2c(c1)NC(=O)C2=C(Nc1ccc(N(C)C(=O)CN2CCN(C)CC2)cc1)c1ccccc1 [Nintedanib (BIBF 1120)] + CN(C)C/C=C/C(=O)Nc1cc2c(Nc3ccc(F)c(Cl)c3)ncnc2cc1O[C@H]1CCOC1 [Afatinib] | 19.6
32 | COc1cc2nccc(Oc3ccc(NC(=O)Nc4cc(C)on4)c(Cl)c3)c2cc1OC [Tivozanib (AV-951)] + CN(C)C/C=C/C(=O)Nc1cc2c(Nc3ccc(F)c(Cl)c3)ncnc2cc1O[C@H]1CCOC1 [Afatinib] | 40.2
33 | CC1=C(C(=O)OC(C)C)C(c2cccc([N+](=O)[O-])c2)C(C(=O)OC2CN(C(c3ccccc3)c3ccccc3)C2)=C(N)N1 (stereo not given) [Azelnidipine] + CN(C)C/C=C/C(=O)Nc1cc2c(Nc3ccc(F)c(Cl)c3)ncnc2cc1O[C@H]1CCOC1 [Afatinib] | 52.3
34 | Cl.Cl.Fc1ccc(C(c2ccc(F)cc2)N2CCN(CC=Cc3ccccc3)CC2)cc1 [Flunarizine 2HCl] + CN(C)C/C=C/C(=O)Nc1cc2c(Nc3ccc(F)c(Cl)c3)ncnc2cc1O[C@H]1CCOC1 [Afatinib] | 77
35 | Cc1c(-c2ccc(O)cc2)n(Cc2ccc(OCCN3CCCCCC3)cc2)c2ccc(O)cc12.Cl [Bazedoxifene HCl] + CN(C)C/C=C/C(=O)Nc1cc2c(Nc3ccc(F)c(Cl)c3)ncnc2cc1O[C@H]1CCOC1 [Afatinib] | 69.7
36 | CCc1c(Cl)c(O)c(Cl)c(O)c1C(=O)OC1C(C)OC(OCC2=CC=CCC(O)C(C)=CC(CC)C(OC3OC(C)(C)C(OC(=O)C(C)C)C(O)C3O)C(C)=CC(C)=CCC(C(C)O)OC2=O)C(OC)C1O (stereo not given) [Fidaxomicin] + CN(C)C/C=C/C(=O)Nc1cc2c(Nc3ccc(F)c(Cl)c3)ncnc2cc1O[C@H]1CCOC1 [Afatinib] | 81.9
37 | CC[C@@H]1/C=C(\C)C[C@H](C)C[C@H](OC)[C@H]2O[C@@](O)(C(=O)C(=O)N3CCCC[C@H]3C(=O)O[C@H](/C(C)=C/[C@@H]3CC[C@H](Cl)[C@H](OC)C3)[C@H](C)[C@@H](O)CC1=O)[C@H](C)C[C@@H]2OC [Pimecrolimus] + CN(C)C/C=C/C(=O)Nc1cc2c(Nc3ccc(F)c(Cl)c3)ncnc2cc1O[C@H]1CCOC1 [Afatinib] | 70.7
38 | CCCCc1oc2ccccc2c1C(=O)c1cc(I)c(OCCN(CC)CC)c(I)c1.Cl [Amiodarone HCl] + CN(C)C/C=C/C(=O)Nc1cc2c(Nc3ccc(F)c(Cl)c3)ncnc2cc1O[C@H]1CCOC1 [Afatinib] | 66.3
39 | CC(C)C[C@H](NC(=O)[C@H](Cc1ccccc1)NC(=O)c1cnccn1)B(O)O [Bortezomib] + CN(C)C/C=C/C(=O)Nc1cc2c(Nc3ccc(F)c(Cl)c3)ncnc2cc1O[C@H]1CCOC1 [Afatinib] | 15.1
40 | Cc1ccc(NC(=O)c2ccc(CN3CCN(C)CC3)cc2)cc1Nc1nc(-c2cccnc2)cs1 [Masitinib (AB1010)] + CN(C)C/C=C/C(=O)Nc1cc2c(Nc3ccc(F)c(Cl)c3)ncnc2cc1O[C@H]1CCOC1 [Afatinib] | 64.5
